Experimental data taken from PubChem BioAssay AID1212 (NMMLSC, 2008).
The source made the active and inactive calls.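 How the source made its calls: active means blocks over 60% of fluorescent estradiol binding at 10 µM; inactive means the rest.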

target: G-protein coupled estrogen receptor 1 (Homo sapiens) (UniProt Q99527); experiment: GPR30 competitive binders vs fluorescent estrogen, primary screen, cell-based, Cos7 GPR30-GFP, flow cytometry, 10 µM (AID 1212); settings: fluorescent estrogen competition, at 10 µM; hits give high values

outcome, inactive:
COc1cc([N+](=O)[O-])cc2c1NC(c1ccccc1Cl)C1CC=CC21 (configuration not stated)
CSC(=O)CNC1(Cc2ccc(O)cc2)CCCCC1
CCCOc1cc(OCCC)c2c3c(c(=O)oc2c1)CCCC3
CCc1cc2c3c(c(=O)oc2cc1OCC(=O)OC)CCCC3
CCOc1cc2c(cc1OCC)C(C(CC)CC)NCC2 (configuration not stated)
Cc1ccc(-n2cc3c(c(C#N)c2=N)CC(C)(C)CC3=O)cc1
COc1ccc(-n2cc3c(c(C#N)c2=N)CC(C)(C)CC3=O)cc1
O=c1oc2cc(O)c(Cl)cc2c2c1CCCC2
COc1ccc2c(c1)c1c3n2CCNC3CCC1 (configuration not stated)
CCCCCCc1cc2c3c(c(=O)oc2cc1OCC(=O)OC)CCC3
CCCCCCc1cc2c3c(c(=O)oc2cc1OCC(N)=O)CCC3
CC1(C)C=C(c2ccc(O)cc2)CC(C)(C)N1
CCOC(=O)COc1cc2oc(=O)c3c(c2cc1CC)CCCC3
COc1cccc(C2NCCc3cc(OC)c(OC)cc32)c1 (configuration not stated)
CCOc1cc2c(c([N+](=O)[O-])c1)NC(c1ccc(Cl)cc1)C1CC=CC21 (configuration not stated)
CC1(C)Cc2[nH]c(=O)c(C(=O)O)cc2CO1
CCCc1c(C(=O)OCC)[nH]c2c1C(=O)CC(c1ccccc1)C2 (configuration not stated)
O=C1CC(c2ccc3c(c2)OCO3)c2ccc3ccccc3c2N1 (configuration not stated)
Cc1nc2ccccc2n1-c1cc(C(C)(C)C)c(O)c(C(C)(C)C)c1

inhibition, inactive:
CC1CCC2(C)c3[nH]c4ccccc4c3CCN2C1=O (configuration not stated) 2%
O=C1CC(c2ccncc2)c2cc3c(cc2N1)OCCO3 (configuration not stated) 1%
COc1ccc(NS(=O)(=O)c2ccc3c(c2)[C@H]2C=CC[C@H]2[C@@H](c2ccc(F)cc2)N3)cc1 56%
O=C(O)c1ccc2c(c1)C1C=CCC1C(c1cccc([N+](=O)[O-])c1)N2 (configuration not stated) 57%
CCc1cc2c3c(c(=O)oc2cc1OCC(=O)O)CCCC3 10%
CC(C)CN(Cc1c(O)ccc2c3c(c(=O)oc12)CCC3)CC(C)C 3%
COc1ccc2[nH]c3c(c2c1)CCNC3=O 15%
COc1ccccc1C1Nc2c(C(=O)O)cccc2C2C3CCC(C3)C12 (configuration not stated) 5%
